Experimental data reported in PubChem BioAssay AID463173 (ICCB-Longwood Screening Facility, Harvard Medical School, 2010).
Hit rate of the full screen: of about 52,000 compounds, about 4,300 (8.3%) were called active. The sample as a whole holds a higher share of actives than the screen did. A number with no mark means an inactive call. No stated cut-off is given here; in the data, active means survival mostly below about 52% (no sharp cut-off); inactive means mostly above about 56%.

tested on: DeltatarO mutant; test: S. aureus survival, RN4220 and DeltatarO strains – OD600, teichoic acid synthesis inhibitors, primary screen (AID 463173); settings: S. aureus RN4220 wild type/DeltatarO growth, OD600, 18 h, active compounds read low, screened at 18.75 µg/mL (by protocol)

Compound | survival
O=C(CSc1nc2c([nH]c3ccccc32)c(=O)n1-c1ccccc1)N1CCCCCC1 | 95%
Cc1ccc(C)c(NC(=O)CN2C(=O)C3(SCC(=O)N3c3ccc(C)c(C)c3)c3ccccc32)c1 (configuration not stated) | 80%
COc1cccc(C2c3c(-c4ccccc4O)n[nH]c3C(=O)N2CCc2ccc(OC)c(OC)c2)c1 (configuration not stated) | 8% (active)
Cc1cc(N2CCC(C(=O)Nc3ccc(F)cc3F)CC2)n2nc(C)c(-c3ccc(Cl)cc3)c2n1 | 86%
CCn1c(=O)cc(OCC(=O)NCc2ccc(F)cc2Cl)c2ccccc21 | 105%
Clc1ccc(CNc2ncnc3onc(-c4ccc(Cl)cc4)c23)cc1 | 133%
COc1ccc(C(C(=O)NC2CCCC2)N(Cc2ccco2)C(=O)Cn2nc(C(F)(F)F)c3c2CCCC3)cc1 (configuration not stated) | 91%
COc1cccc(CNC(=O)c2c(O)nc3ccccn3c2=O)c1 | 43% (active)
CC1CCc2c(sc3nnn(CCCCOc4ccc(Cl)cc4)c(=O)c23)C1 (configuration not stated) | 107%
COc1cc(C2CC(=O)c3c([nH]c(C(=O)OC4CCCC4)c3C)C2)cc(OC)c1OC (configuration not stated) | 51% (active)
CCc1ccc(NC(=O)c2cccc(N3CCCS3(=O)=O)c2)cc1 | 81%
Cc1ccc(Sc2c(C)nn(C(=O)COc3ccccc3)c2C)cc1 | 25% (active)
CCCn1c(N2CCN(Cc3ccc(Cl)cc3)CC2)nc2ccccc21 | 91%
CC1=C(c2ccc(Cl)cc2)S(=O)(=O)N=C1N1CCC(C(=O)NCCc2ccco2)CC1 | 81%
CCOc1ccc(Nc2c(S(=O)(=O)c3ccc(C)cc3)cnc3ccc(OC)cc23)cc1 | 59%
CCC(=O)N1CCc2cc(S(=O)(=O)NC(C(=O)NCc3ccc(OC)cc3)C(C)C)ccc21 (configuration not stated) | 92%
Cc1ccc(-n2ncc3c(N4CCN(CCO)CC4)ncnc32)cc1Cl | 101%
Cc1cn2c(=O)cc(COC(=O)c3cccc(NC(=O)COc4ccccc4C)c3)nc2s1 | 85%
Cc1cccc(NC(=O)CSc2nc(=O)n(CCN3CCOCC3)c3c2CCC3)c1 | 86%
CC(=O)N1CCCC1c1nc2ccccc2n1Cc1ccccc1F (configuration not stated) | 61%
O=C(Nc1c(-c2ccc(F)cc2)nc2ccccn12)c1cccc(F)c1 | 146%
COc1ccc(Nc2cc(C(=O)NCCCN3CCN(c4ccccc4F)CC3)c3ccccc3n2)c(OC)c1 | 48% (active)
O=C(CS(=O)(=O)c1cccc2nsnc12)Nc1ccccc1Cl | 71%

Compound | survival
Cc1cccc(NC(=O)CSc2cn(CC(=O)N3CCOCC3)c3ccccc23)c1C | 64%
Cc1c(Cl)cccc1NC(=O)Nc1nnc(N2CCCCCC2)s1 | 84%
CC(=O)c1ccc(C(=O)N(Cc2cccnc2)c2nc3c(Cl)cccc3s2)cc1 | 91%
COC(=O)c1ccc(NC(=O)CN(Cc2ccccc2)S(=O)(=O)c2ccc(C)cc2)cc1 | 42% (active)
N#C/C(=C\c1ccc(-c2ccc(F)cc2F)o1)c1nc2ccccc2[nH]1 | 22% (active)
CCC(O)c1nc2ccccc2n1CCOc1cc(C)cc(C)c1 (configuration not stated) | 100%
Oc1c(C(c2ccc(F)cc2)N2CCN(Cc3ccccc3)CC2)sc2nc(-c3ccco3)nn12 (configuration not stated) | 73%
CCCCN1C(=O)C(O)(CC(=O)c2ccc(C)cc2C)c2cc(Br)ccc21 (configuration not stated) | 11% (active)
Cc1cccc(OCc2nc(C#N)c(NCc3ccccc3Cl)o2)c1 | 53%
Cc1cccc(N2CCN(C(=O)c3nn(C)c4c3CS(=O)(=O)c3ccccc3-4)CC2C)c1 (configuration not stated) | 71%
Fc1ccc(NCc2nc3ccccc3n2CCOc2ccccc2Cl)cc1 | 91%
COc1ccc(NC(=O)CCCSc2nc(-c3ccco3)cc(C(F)(F)F)n2)c(OC)c1 | 16% (active)
CCOc1ccc(NC(=O)c2cnn(-c3ccccc3)c2-n2cccc2)cc1 | 71%
Clc1cccc(-c2nnc(CN3CCN(c4ccccn4)CC3)o2)c1 | 82%
O=C(CCc1ccccc1)N/N=C/c1ccco1 | 104%
Cc1cccc(CSc2ncccc2C(=O)O)c1 | 47% (active)
Cc1cn(C(=O)c2ccccc2)c(=O)[nH]c1=O | 57% (active)
COc1ccccc1NC(=O)Cn1c(=O)n(-c2cccc(Cl)c2)c(=O)c2sc3ccccc3c21 | 103%
CC(=O)Nc1nonc1NC(C)=O | 87%
CCN(CC)S(=O)(=O)c1ccc2c(c1)N(CC(=O)NCCCN1CCN(c3cc(Cl)ccc3C)CC1)C(=O)CO2 | 53%
COc1ccc(Oc2nc3c(c(=O)n(C)c(=O)n3C)n2Cc2ccccc2Cl)cc1 | 54%
CCc1ccccc1NC(=O)C1CCN(c2cnccn2)CC1 | 43%
COc1ccc(CCC(=O)NCc2nc3cccnc3n2Cc2ccc(F)cc2)cc1 | 119%

Compound | survival
Cc1ccc(C(=O)N/C(=C\c2cn(S(=O)(=O)N(C)C)c3ccccc23)C(=O)NCCCn2ccnc2)cc1 | 80%
Cc1ccccc1Cn1cc(S(=O)(=O)c2ccc(F)cc2)c(=O)c2cc3c(cc21)OCO3 | 68%
CCOc1ccc(C(=O)NCCn2cc(SCC(=O)Nc3ccccc3)c3ccccc32)cc1 | 71%
CCOC(=O)c1ccccc1NC(=O)N1CCc2c(sc(C)c2CC)C1c1ccccc1 (configuration not stated) | 124%
Cc1nnc2c3ccccc3nc(Nc3cccc(O)c3)n12 | 101%
CCSc1nnc2c(n1)OC(c1ccc(C)cc1)N(C(C)=O)c1ccccc1-2 (configuration not stated) | 55%
O=C(Nc1ccc(N2CCN(C(=O)c3ccco3)CC2)cc1)c1ccccc1 | 93%
COc1ccccc1CNC(=O)c1ccc2c(c1)N(Cc1c(F)cccc1Cl)C(=O)CS2 | 43% (active)
CCCCn1c(C)nc2ccccc21 | 104%
Cc1cc(C)cc(NS(=O)(=O)c2ccc3[nH]cc(C(=O)N4CCCCC4)c(=O)c3c2)c1 | 83%
O=C(Nc1nc2ccc(F)cc2s1)c1nc(SCc2ccccc2F)ncc1Cl | 48%
Cc1ccc(-c2nnc(Nc3ccccc3)c3ccccc23)cc1S(=O)(=O)N1CCN(C)CC1 | 86%
CC1=NN(C(=O)c2ccccc2)C(C)(O)C1(C)C (configuration not stated) | 98%
CSc1ccc(CCNC(=O)c2csc3c2CCCCC3)cc1 | 63%
N=c1n(CC(=O)O)c2ccccc2n1Cc1ccccc1 | 84%
CC(C)Oc1ccc(CNC(=O)c2cnc3sc(N4CCCCC4)nn3c2=O)cc1 | 124%
CCC(=O)N1CCc2cc(S(=O)(=O)CCC(=O)N3CCN(c4cccc(C)c4C)CC3)ccc21 | 98%
Cc1ccc(-n2ncc3c(Nc4cccc(C)c4C)ncnc32)cc1 | 94%
Cc1ccc(C(=O)O)cc1Nc1nc2ccccc2n2nnnc12 | 82%
COc1ccc2oc(-c3cccc(F)c3)cc(=O)c2c1 | 99%
CCOCCc1nnc(NC(=O)C(=O)c2cc(C)n(-c3ccc(Cl)cc3)c2C)s1 | 60%
Cc1ccc(-c2nc(CS(=O)(=O)CC(=O)N3CCN(c4cccc(C)c4C)CC3)c(C)o2)cc1 | 116%
CCCSc1nnc2c(n1)OC(CC)N(C(C)=O)c1ccccc1-2 (configuration not stated) | 62%

Compound | survival
O=C(NCc1cccs1)c1ccc(CSc2nc3ccncc3n2Cc2ccccc2)cc1 | 110%
CCOC(=O)CN(Cc1ccccc1)C(C(=O)NC1CCCCC1)c1ccc(OC)cc1 (configuration not stated) | 20% (active)
CCC(Nc1ccc(-c2nc(-c3cccnc3)no2)cc1[N+](=O)[O-])c1ccccc1 (configuration not stated) | 64%
CCOC(=O)N1CCN(C(=O)c2ccc3c(c2)N(Cc2ccccc2F)C(=O)c2ccccc2S3(=O)=O)CC1 | 72%
O=C(Nc1nnc(S(=O)(=O)N2CCc3ccccc32)s1)c1ccccc1 | 12% (active)
CCOc1cc(CN2CCN(S(=O)(=O)c3ccc(C)cc3)CC2)ccc1OC | 171%
N#Cc1cc(-c2ccc(Cl)cc2)no1 | 97%
Cc1cccc(N2CCN(C(=O)CCn3c(=O)c4cccn4c4cccnc43)CC2)c1C | 59%
CCCCNC(=O)c1ccc2c(c1)N(CC)C(=O)c1ccccc1S2 | 102%
O=C(Nc1nc2ccc(F)cc2s1)c1nc(S(=O)(=O)Cc2ccccc2F)ncc1Cl | 80%
COc1ccccc1NC(=O)c1ccc(COc2ccc(C)c(C)c2)o1 | 1% (active)
COc1ccccc1C(=O)NCCn1cc(SCC(=O)Nc2ccccc2F)c2ccccc21 | 55%
CC(C)(C)C(=O)NC1CC(=O)N(c2ccc3c(c2)OCCO3)C1 (configuration not stated) | 125%
COc1ccc(CCNC(=O)c2ccc3c(c2)N(Cc2ccc(F)cc2)C(=O)c2ccccc2S3(=O)=O)cc1OC | 104%
COc1cccc(NC(=O)CC2Nc3cc(C)c(C)cc3NC2=O)c1 (configuration not stated) | 89%
CCCCN(C)C(=O)CSc1c2c(nc3ccc(Cl)cc13)CCCC2 | -2% (active)
Cc1ccc(N(CC(=O)Nc2ccc(C)c(F)c2)S(=O)(=O)c2c(C)n[nH]c2C)cc1 | 66%
Cc1ccc(CCNC(=O)c2ccc(NC(=O)N3CC(C)Sc4ccccc43)cc2)cc1 (configuration not stated) | 73%
Cn1c2ccccc2c2c(C(=O)N3CCN(c4cccc(C(F)(F)F)c4)CC3)cn(C3CCCCC3)c(=O)c21 | 88%
O=C(Cc1ccccc1)N(Cc1cccnc1)c1nc2ccc(Cl)cc2s1 | 72%
O=c1[nH]c2sc3c(c2c(=O)n1-c1ccccc1)CCCC3 | 70%
CCc1ccc(CNCc2c(C(=O)O)n(Cc3ccc(C)cc3)c3cc(C)ccc23)cc1 | 14% (active)
CCOc1ccc(-n2c(SCC(=O)N3CCOCC3)nc3c([nH]c4ccccc43)c2=O)cc1 | 0% (active)
